PubChem BioAssay (NCI)
Compounds without any hit were thinned out: in the full panel of roughly 83,000, 20% have a hit.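 Cells were grown in 96-well plates and exposed to the test compound at a single concentration for 48 hours; results are reported as percent growth, with values below 10 considered active.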 A number with no mark means an inactive call. Calls of active or inactive are those of the source.

The compounds below were run on CAKI-1 renal (assay: NCI-60 one-dose screen, 48 h (100 = growth as untreated, 0 = no growth, -100 = all killed)). Conditions: 10 µM unless noted.

| SMILES | growth |
| --- | --- |
| NC1=CC(=O)C(=O)c2ccccc21 | 91.3% |
| NC(CC(=O)O)C(=O)OCc1ccccc1 (stereo unspecified) | 79.9% |
| Cc1ccn2c(-c3csc(Nc4cccc(O)c4)n3)c(C)nc2c1 | 80.6% |
| COc1ccc(C(=O)c2sc3nc(-c4ccccc4OC)ccc3c2N)cc1OC | 62.4% |
| Cc1nn(-c2nc3ccccc3[nH]2)c2c1C(c1ccc3c(c1)OCO3)CC(=O)N2 (stereo unspecified) | 65.7% |
| COc1cnc2c(c1)C(=O)c1c-2n(CCCN2CCCC2)c(=O)c2cc([N+](=O)[O-])ccc12 | -13.6% (active) |
| Cc1cc(Nc2nc(N3CCOCC3)nc3ccccc23)n[nH]1 | 9.88% (active) |
| O=c1c(/C=C/c2ccco2)nnc(SCCN2CCOCC2)n1/N=C/c1ccc([N+](=O)[O-])cc1 | 106% |
| Nc1nc2ccc(-c3nc4ccc5[nH]ncc5c4c4c3CCC4)cc2s1 | 1.07% (active) |
| COc1ccc(C(=O)c2sc3nc4c(cc3c2N)CCCC4)cc1OC | 57.9% |
| O=C1Nc2c(ccc(Cl)c2Cl)/C1=C/c1cc(Br)c(O)c(Br)c1 | 46.8% |
| Cn1c2c(Cl)c(Cl)ccc2c2ccn3c(=O)c4ccccc4nc3c21 | 89.1% |
| C/C(=C(/c1ccc(O)cc1)c1ccc(Cl)cc1)c1ccccc1 | -54.2% (active) |
| Oc1ccc2c(=S)cc(-c3ccc(Br)cc3)oc2c1O | 65.8% |
| COc1cccc(-n2cc(-c3nc(Nc4cc(C)[nH]n4)c4ccccc4n3)nn2)c1 | 2.59% (active) |
| O=C([C@@H](COCc1ccccc1)N1C(=O)[C@@H](N2C(=O)OC[C@@H]2c2ccccc2)[C@H]1/C=C/c1ccccc1)N1CCC(CCN2CCCCC2)CC1 | 99.9% |
| COc1ccc(-c2cc(/C=C3\C(=O)Nc4ccc(Cl)cc43)[nH]n2)cc1 | 65.8% |
| CNC(=S)N/N=C/CSC/C=N/NC(=S)NC | 98.7% |
| CCCCCCCCOC(=O)CC[C@@H](C)[C@H]1CC[C@H]2[C@@H]3[C@H](OC(=O)CCN)C[C@@H]4C[C@H](OC(=O)CCN)CC[C@]4(C)[C@H]3C[C@H](OC(=O)CCN)[C@]12C | 108% |

| SMILES | growth |
| --- | --- |
| O=C1C=CC(=O)N1c1ccc(Cc2ccc(N3C(=O)C=CC3=O)cc2)cc1 | 65.7% |
| N#CC1=C(N)Oc2c(ccc3ccccc23)C1c1cccs1 (stereo unspecified) | 48.9% |
| Cc1cc(Nc2nc(N3CCNCC3)nc3ccccc23)n[nH]1 | 20.1% |
| COc1cc(/C=N/N(C)C)ccc1O | 102% |
| CCN(CC)CC(O)CNc1c2ccc([N+](=O)[O-])cc2nc2cc(OC)c(OC)cc12 (stereo unspecified) | 16.3% |
| O=C1Nc2ccc(Br)cc2C12CC(c1ccccc1)=NN2 (stereo unspecified) | 51.5% |
| O=C1C=CC(=O)c2c1nc1n2CCCC1 | 95.7% |
| Cc1cc(=O)oc2cc(Oc3nc(-c4cccs4)cn4c(-c5cccs5)cnc34)ccc12 | 67.8% |
| COc1ccc(-c2nc(Nc3cc(C)[nH]n3)c3ccccc3n2)cc1 | 15.9% |
| O=C1Nc2ccccc2/C1=C/C(=N/c1nnc(-c2ccc(Cl)cc2)s1)c1ccccc1 | 15% |
| Nc1cc2nc3ccccc3sc-2cc1=O | 56.3% |
| Cc1csc2ccc(Cl)cc12 | 96.9% |
| Cc1ccc(NC(=O)c2sc3nc4c(cc3c2N)C(=O)CCC4)cc1C | 35.7% |
| Cc1ccc2c(c1)n([O-])c1cc(Cl)ccc1[n+]2=O | 111% |
| CC(C)[C@@H]1CC[C@]2(C(=O)NCCCCN=C(N)N)CC[C@]3(C)[C@H](CC[C@@H]4[C@@]5(C)CCC(=O)C(C)(C)[C@@H]5CC[C@]43C)[C@@H]12 | 96.7% |
| COC1C/C(=N\O)C2OC(c3ccccc3)OCC2O1 (stereo unspecified) | 97.9% |
| COc1cc(-c2c3sc(=O)[nH]c3nc3c2c(=O)[nH]n3C(C)C)cc2c1OCO2 | 88.8% |
| CCOC(=O)C(C#N)C1CCCCC1 (stereo unspecified) | 75.5% |
| Cc1cc(Nc2nc(-c3cccnc3)nc3ccccc23)n[nH]1 | 2.35% (active) |

The compounds below were run on A498 renal in the same assay as above. Conditions: 10 µM unless noted.

| SMILES | growth |
| --- | --- |
| NC1=CC(=O)C(=O)c2ccccc21 | 101% |
| NC(CC(=O)O)C(=O)OCc1ccccc1 (stereo unspecified) | 85.4% |
| Cc1ccn2c(-c3csc(Nc4cccc(O)c4)n3)c(C)nc2c1 | 64.7% |
| COc1ccc(C(=O)c2sc3nc(-c4ccccc4OC)ccc3c2N)cc1OC | 47.7% |
| Cc1nn(-c2nc3ccccc3[nH]2)c2c1C(c1ccc3c(c1)OCO3)CC(=O)N2 (stereo unspecified) | -8.66% (active) |
| COc1cnc2c(c1)C(=O)c1c-2n(CCCN2CCCC2)c(=O)c2cc([N+](=O)[O-])ccc12 | -97.9% (active) |
| Cc1cc(Nc2nc(N3CCOCC3)nc3ccccc23)n[nH]1 | -13.4% (active) |
| O=c1c(/C=C/c2ccco2)nnc(SCCN2CCOCC2)n1/N=C/c1ccc([N+](=O)[O-])cc1 | 103% |
| Nc1nc2ccc(-c3nc4ccc5[nH]ncc5c4c4c3CCC4)cc2s1 | -9.59% (active) |
| COc1ccc(C(=O)c2sc3nc4c(cc3c2N)CCCC4)cc1OC | 34.9% |
| O=C1Nc2c(ccc(Cl)c2Cl)/C1=C/c1cc(Br)c(O)c(Br)c1 | 48.9% |
| Cn1c2c(Cl)c(Cl)ccc2c2ccn3c(=O)c4ccccc4nc3c21 | 120% |
| C/C(=C(/c1ccc(O)cc1)c1ccc(Cl)cc1)c1ccccc1 | -55.1% (active) |
| Oc1ccc2c(=S)cc(-c3ccc(Br)cc3)oc2c1O | 53.9% |
| COc1cccc(-n2cc(-c3nc(Nc4cc(C)[nH]n4)c4ccccc4n3)nn2)c1 | 36.1% |
| O=C([C@@H](COCc1ccccc1)N1C(=O)[C@@H](N2C(=O)OC[C@@H]2c2ccccc2)[C@H]1/C=C/c1ccccc1)N1CCC(CCN2CCCCC2)CC1 | 50.1% |
| COc1ccc(-c2cc(/C=C3\C(=O)Nc4ccc(Cl)cc43)[nH]n2)cc1 | 65.7% |
| CNC(=S)N/N=C/CSC/C=N/NC(=S)NC | 110% |
| CCCCCCCCOC(=O)CC[C@@H](C)[C@H]1CC[C@H]2[C@@H]3[C@H](OC(=O)CCN)C[C@@H]4C[C@H](OC(=O)CCN)CC[C@]4(C)[C@H]3C[C@H](OC(=O)CCN)[C@]12C | 131% |

| SMILES | growth |
| --- | --- |
| O=C1C=CC(=O)N1c1ccc(Cc2ccc(N3C(=O)C=CC3=O)cc2)cc1 | 91.2% |
| N#CC1=C(N)Oc2c(ccc3ccccc23)C1c1cccs1 (stereo unspecified) | -5.58% (active) |
| Cc1cc(Nc2nc(N3CCNCC3)nc3ccccc23)n[nH]1 | 45.3% |
| COc1cc(/C=N/N(C)C)ccc1O | 75.7% |
| CCN(CC)CC(O)CNc1c2ccc([N+](=O)[O-])cc2nc2cc(OC)c(OC)cc12 (stereo unspecified) | -52.9% (active) |
| O=C1Nc2ccc(Br)cc2C12CC(c1ccccc1)=NN2 (stereo unspecified) | 46.4% |
| O=C1C=CC(=O)c2c1nc1n2CCCC1 | 96.3% |
| Cc1cc(=O)oc2cc(Oc3nc(-c4cccs4)cn4c(-c5cccs5)cnc34)ccc12 | 64.4% |
| COc1ccc(-c2nc(Nc3cc(C)[nH]n3)c3ccccc3n2)cc1 | -18.1% (active) |
| O=C1Nc2ccccc2/C1=C/C(=N/c1nnc(-c2ccc(Cl)cc2)s1)c1ccccc1 | 104% |
| Nc1cc2nc3ccccc3sc-2cc1=O | 106% |
| Cc1csc2ccc(Cl)cc12 | 119% |
| Cc1ccc(NC(=O)c2sc3nc4c(cc3c2N)C(=O)CCC4)cc1C | -2.89% (active) |
| Cc1ccc2c(c1)n([O-])c1cc(Cl)ccc1[n+]2=O | 87.9% |
| CC(C)[C@@H]1CC[C@]2(C(=O)NCCCCN=C(N)N)CC[C@]3(C)[C@H](CC[C@@H]4[C@@]5(C)CCC(=O)C(C)(C)[C@@H]5CC[C@]43C)[C@@H]12 | 111% |
| COC1C/C(=N\O)C2OC(c3ccccc3)OCC2O1 (stereo unspecified) | 89.9% |
| COc1cc(-c2c3sc(=O)[nH]c3nc3c2c(=O)[nH]n3C(C)C)cc2c1OCO2 | 67.1% |
| CCOC(=O)C(C#N)C1CCCCC1 (stereo unspecified) | 117% |
| Cc1cc(Nc2nc(-c3cccnc3)nc3ccccc23)n[nH]1 | -19.7% (active) |
